Results published in PubChem BioAssay.
A number with no mark means an inactive call. For some assays here: Entries with a potency or affinity are not part of this list. Calls of active or inactive are those of the source. Unless noted, how the calls were made is not given here.

Tests used:
[1] = antimalarial activity against Dd2 strain (AID 2302;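 active means growth inhibition above 50% at the single 2 µM test dose, taken to imply half-maximal potency below 2 µM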;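 further: 0% = DMSO untreated growth and 100% = chloroquine plus artemisinin killed control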); conditions: P. falciparum Dd2 in RBCs, LDH growth readout, 72 h; at 2 µM; active compounds read high
[2] = HepG2 cytotoxicity, primary screen, cytotoxicity control for P. falciparum antimalarial project, cell-based, ATP luminescence (AID 2303;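 active means inhibition above 50%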;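 further: 0% = DMSO wells and 100% = digitonin-killed cells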); conditions: HepG2 viability, 24-48 h, at 10 µM, active compounds read high
[3] = target: L-lactate dehydrogenase (Plasmodium falciparum (isolate CDC / Honduras)) (UniProt Q27743); assay: PfLDH activity inhibition – cell lysate, 3D7 strain, counter-screen for P. falciparum growth inhibition project (AID 2304);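 further: 0% = vehicle and 100% = reference inhibitor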; conditions: P. falciparum 3D7 crude extract, LDH APAD/NBT absorbance; at 2 µM; active compounds read high
Sequence of L-lactate dehydrogenase (Plasmodium falciparum (isolate CDC / Honduras)) (Q27743 whole entry, looked up): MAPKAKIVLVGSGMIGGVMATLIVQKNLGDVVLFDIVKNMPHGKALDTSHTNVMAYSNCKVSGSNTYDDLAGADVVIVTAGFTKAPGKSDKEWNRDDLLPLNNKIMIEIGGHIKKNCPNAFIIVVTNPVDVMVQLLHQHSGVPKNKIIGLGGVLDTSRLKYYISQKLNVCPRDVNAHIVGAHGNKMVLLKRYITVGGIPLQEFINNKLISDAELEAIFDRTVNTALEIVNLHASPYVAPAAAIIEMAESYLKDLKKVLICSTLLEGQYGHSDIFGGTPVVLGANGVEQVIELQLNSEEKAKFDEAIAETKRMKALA

[4] = inhibition of 3D7 malaria parasite growth – strain 3D7 (AID 2306);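 further: 0% = DMSO wells and 100% = chloroquine plus artemisinin control wells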; conditions: P. falciparum 3D7 erythrocytic growth, LDH absorbance, 72 h; at 2 µM; active compounds read high
[5] = target: Calcium-dependent protein kinase 1 (Plasmodium falciparum (isolate 3D7)) (UniProt P62344); assay: PfCDPK1 kinase inhibitors, biochemical, TCAMS library (AID 1159585; cut-off not given, nearly all actives have IC50 up to about 0.98 µM;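 further: inhibitors leave more ATP so luminescence rises with inhibition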); conditions: recombinant PfCDPK1, Kinase-Glo ATP depletion luminescence
Sequence of Calcium-dependent protein kinase 1 (Plasmodium falciparum (isolate 3D7)) (P62344 whole entry, looked up): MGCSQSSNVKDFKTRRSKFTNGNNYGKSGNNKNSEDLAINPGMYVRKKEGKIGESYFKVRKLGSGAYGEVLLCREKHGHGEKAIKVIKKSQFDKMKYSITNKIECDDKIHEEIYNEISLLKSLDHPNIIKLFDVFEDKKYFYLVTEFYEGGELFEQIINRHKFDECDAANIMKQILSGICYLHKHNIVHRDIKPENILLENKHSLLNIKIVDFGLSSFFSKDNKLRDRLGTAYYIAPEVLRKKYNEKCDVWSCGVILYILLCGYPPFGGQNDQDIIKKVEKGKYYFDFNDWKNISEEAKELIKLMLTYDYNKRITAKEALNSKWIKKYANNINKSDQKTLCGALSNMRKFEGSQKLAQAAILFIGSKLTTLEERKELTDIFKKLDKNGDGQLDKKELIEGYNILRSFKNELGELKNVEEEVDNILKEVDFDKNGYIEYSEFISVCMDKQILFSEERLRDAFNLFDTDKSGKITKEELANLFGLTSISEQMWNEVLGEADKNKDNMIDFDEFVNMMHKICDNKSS

[6] = target: Plasmodium falciparum protein kinase 6 (PK6, PF3D7_1337100) (UniProt Q8IDW1); assay: PfPK6 kinase inhibitors, biochemical, TCAMS library (AID 1159586); conditions: recombinant PfPK6, Kinase-Glo ATP depletion luminescence
Sequence of Plasmodium falciparum protein kinase 6 (PK6, PF3D7_1337100) (Q8IDW1 1-305): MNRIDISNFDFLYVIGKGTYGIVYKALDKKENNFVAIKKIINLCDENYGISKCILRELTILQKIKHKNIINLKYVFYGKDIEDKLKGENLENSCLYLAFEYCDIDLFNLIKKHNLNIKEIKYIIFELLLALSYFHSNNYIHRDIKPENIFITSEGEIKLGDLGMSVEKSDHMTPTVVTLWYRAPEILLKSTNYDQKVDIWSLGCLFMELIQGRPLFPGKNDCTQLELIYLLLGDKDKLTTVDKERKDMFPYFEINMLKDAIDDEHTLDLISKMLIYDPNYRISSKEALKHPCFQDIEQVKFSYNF

[7] = target: Protein kinase 7 (PK7), Plasmodium falciparum 3D7 (PF3D7_0213400) (UniProt Q7YTF7); assay: inhibition of Plasmodium PK7 catalytic activity – biochemical, TCAMS antimalarial set, Kinase-Glo luminescence (AID 1159587); conditions: recombinant PfPK7, Kinase-Glo ATP depletion luminescence
Sequence of Protein kinase 7 (PK7), Plasmodium falciparum 3D7 (PF3D7_0213400) (Q7YTF7 1-343): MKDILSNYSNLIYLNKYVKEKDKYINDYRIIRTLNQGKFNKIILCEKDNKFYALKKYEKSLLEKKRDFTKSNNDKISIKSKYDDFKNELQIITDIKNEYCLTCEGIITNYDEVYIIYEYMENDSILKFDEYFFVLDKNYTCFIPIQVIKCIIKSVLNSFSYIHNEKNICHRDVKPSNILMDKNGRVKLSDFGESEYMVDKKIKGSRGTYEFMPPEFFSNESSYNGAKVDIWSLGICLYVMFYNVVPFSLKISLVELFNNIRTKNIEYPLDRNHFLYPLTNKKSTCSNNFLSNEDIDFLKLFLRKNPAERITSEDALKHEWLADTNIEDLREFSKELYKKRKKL

[8] = target: Calcium-dependent protein kinase 4 (Plasmodium falciparum (isolate 3D7)) (UniProt Q8IBS5); assay: PfCDPK4 kinase inhibitors, biochemical, TCAMS library (AID 1159588; cut-off not given, nearly all actives have IC50 up to about 0.91 µM); conditions: recombinant PfCDPK4, Kinase-Glo ATP depletion luminescence
Sequence of Calcium-dependent protein kinase 4 (Plasmodium falciparum (isolate 3D7)) (Q8IBS5 whole entry, looked up): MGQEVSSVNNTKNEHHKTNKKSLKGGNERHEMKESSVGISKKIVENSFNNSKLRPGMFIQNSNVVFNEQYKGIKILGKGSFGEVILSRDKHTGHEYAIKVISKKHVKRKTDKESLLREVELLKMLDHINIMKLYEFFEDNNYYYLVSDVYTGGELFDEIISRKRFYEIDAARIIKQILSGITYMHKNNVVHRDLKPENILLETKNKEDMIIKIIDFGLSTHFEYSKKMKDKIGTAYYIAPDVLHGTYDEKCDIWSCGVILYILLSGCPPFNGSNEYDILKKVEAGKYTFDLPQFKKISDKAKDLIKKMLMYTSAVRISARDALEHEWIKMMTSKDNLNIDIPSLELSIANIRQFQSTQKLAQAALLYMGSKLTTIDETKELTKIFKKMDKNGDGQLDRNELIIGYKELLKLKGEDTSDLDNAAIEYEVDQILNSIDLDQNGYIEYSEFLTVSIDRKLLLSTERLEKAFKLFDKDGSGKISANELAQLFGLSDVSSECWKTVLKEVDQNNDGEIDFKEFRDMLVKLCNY

Structure (SMILES)	growth inhibition [1]	inhibition [2]	inhibition [3] [%]	growth inhibition [4]	outcome [5]	outcome [6]	outcome [7]	outcome [8]
CCN(CC)CCCC(C)Nc1ccnc2[nH]c3ccccc3c12 (stereo not given)	38%	0%	6	82% (active)	inactive	inactive	inactive	inactive
Nc1ccc(Oc2ccc(Cc3cnc(N)nc3N)cc2)cc1	5%	10%	-3	86% (active)	inactive	inactive	inactive	inactive
Cc1cccc2[nH]c(-c3ccc(-c4cccc(CN5CCN(c6ccncc6)CC5)c4)s3)nc12	99% (active)	48%	6	101% (active)	inactive	inactive	inactive	inactive
CN(CCNCc1ccc(-c2cccc(-c3nc4ccccc4[nH]3)c2)cc1)S(C)(=O)=O	29%	9%	-2	101% (active)	inactive	inactive	inactive	inactive
CC1CCCCC1N(C)C1CCN(CCCNC(=O)C=Cc2cccc(C(F)(F)F)c2)CC1 (stereo not given)	17%	47%	-2	100% (active)	inactive	inactive	inactive	inactive
Cc1ccnc(Nc2nc(-c3ccccn3)cs2)c1	87% (active)	45%	-4	100% (active)	inactive	inactive	inactive	inactive
CC1CN(Cc2ccc(-c3cccc(-c4nc5ccc(F)cc5[nH]4)c3)cc2)CC(C)O1 (stereo not given)	20%	28%	-3	93% (active)	inactive	inactive	inactive	inactive
CN(C)CCCOc1c(C(C)(C)C)cc(-c2cc(C(C)(C)C)c(OCCCN(C)C)c(C(C)(C)C)c2)cc1C(C)(C)C	99% (active)	25%	0	100% (active)	inactive	inactive	inactive	inactive
O=C(n1c(-c2cc3ccccc3n2C(=O)C(F)(F)F)cc2ccccc21)C(F)(F)F	80% (active)	30%	5	94% (active)	inactive	inactive	inactive	inactive
Cc1ccc(-c2nnc(Nc3ccc(OCC(N)=O)cc3)c3ccccc23)cc1S(=O)(=O)NCC1CCCO1 (stereo not given)	70% (active)	0%	-2	92% (active)	inactive	inactive	inactive	inactive
O=C(CN1CCN(C(C(=O)Nc2cc(C(F)(F)F)ccc2Cl)c2ccccc2)CC1)NC1CC1 (stereo not given)	93% (active)	-6%	-3	95% (active)	inactive	inactive	inactive	inactive
COc1cc(OC)cc(C(=O)Nc2cccc(-c3cn4ccc(C)cc4n3)c2)c1	45%	4%	0	86% (active)	inactive	inactive	inactive	inactive
COC(=O)c1sc(-c2ccc(Cl)cc2)cc1N(CCCN1CCC(N2CCCCC2)CC1)S(=O)(=O)c1ccc(C)cc1	86% (active)	25%	-2	103% (active)	inactive	inactive	inactive	inactive
O=C(Nc1cccc(CN2CCN(Cc3ccc(O)cc3)CC2)c1)c1cccc(C(F)(F)F)c1	15%	21%	2	91% (active)	inactive	inactive	inactive	inactive
COc1cc2c(cc1C(F)(F)F)N(C(=O)Nc1cc(F)c(F)c(-c3cccnc3)c1)CC2	15%	20%	3	90% (active)	inactive	inactive	inactive	inactive
COc1ccc2nccc([C@@H](O)CN3CCC(NC(=O)C(c4ccccc4C)N4CCC(Cc5ccccc5)CC4)CC3)c2c1 (stereo not given in full)	97% (active)	10%	3	102% (active)	inactive	inactive	inactive	inactive
COc1cc2ccccc2c(CON2C(N)=NC(N)=NC2(C)C)c1OC	10%	2%	1	96% (active)	inactive	inactive	inactive	inactive
CCN(CC)c1ccc(C=CC(=O)NCCN2CCC(N(C)C3CCCCC3C)CC2)cc1 (stereo not given)	18%	29%	-3	88% (active)	inactive	inactive	inactive	inactive
C=CCOc1ccc(C(=O)Nc2nonc2-c2ccc(OC)c(OC)c2)cc1	91% (active)	2%	-5	100% (active)	inactive	inactive	inactive	inactive
O=S(=O)(NCCN1CCCC1)c1ccc(-c2ccc(CNC3Cc4ccccc4C3)cc2)cc1	91% (active)	61% (active)	5	99% (active)	inactive	inactive	inactive	inactive

Structure (SMILES)	growth inhibition [1]	inhibition [2]	inhibition [3] [%]	growth inhibition [4]	outcome [5]	outcome [6]	outcome [7]	outcome [8]
COc1cc(NC2=NS(=O)(=O)c3cc(Cl)ccc3N2C)cc(OC)c1OC	100% (active)	-6%	-2	101% (active)	inactive	inactive	inactive	inactive
CC(=O)OC[C@H]1O[C@@H](C#Cc2ccccc2)[C@H](OC(C)=O)[C@@H](OC(C)=O)[C@@H]1OC(C)=O	90% (active)	5%	0	95% (active)	inactive	inactive	inactive	inactive
CC(=O)Nc1ccc(S(=O)(=O)Nc2ccc(Nc3nc(C)cc(N4CCCCC4)n3)cc2)cc1	54% (active)	23%	0	89% (active)	inactive	inactive	inactive	inactive
CCCn1c(SCC(=O)Nc2cc(Cl)ccc2Cl)n[nH]c1=O	53% (active)	-5%	-2	88% (active)	inactive	inactive	inactive	inactive
Cc1cccc(CNc2nc(C)cc(N[C@@H](Cc3ccccc3)C(=O)NC3CCCC3)n2)c1	97% (active)	51% (active)	-3	100% (active)	inactive	inactive	inactive	inactive
Nc1ncnc2cc(-c3cccc(NC(=O)Nc4ccccc4)c3)sc12	33%	4%	9	94% (active)	inactive	inactive	inactive	inactive
Cc1cc(CN2CCCC(OC(c3ccc(F)cc3)c3ccc(F)cc3)C2)ccc1O (stereo not given)	82% (active)	28%	3	89% (active)	inactive	inactive	inactive	inactive
CCC(Cc1cnc2nc(N)nc(N)c2n1)c1ccc(C(=O)O)cc1 (stereo not given)	-2%	15%	-2	93% (active)	inactive	inactive	inactive	inactive
Cc1cc(N[C@@H](CC(C)C)C(=O)NCCCOC(C)C)nc(NCCc2ccc(F)cc2)n1	19%	5%	-2	87% (active)	inactive	inactive	inactive	inactive
COc1ccc2nccc([C@@H](O)CN3CCC(NC(=O)CCC(=O)c4cc(C(C)(C)C)ccc4OC)CC3)c2c1	51% (active)	26%	-9	94% (active)	inactive	inactive	inactive	inactive
CN1CCN(CCCN(Cc2csc(-c3ccc(CNCc4ccccc4)cc3)n2)C(=O)Nc2cccc(Cl)c2)CC1	67% (active)	32%	-5	102% (active)	inactive	inactive	inactive	inactive
Cc1cc(NN=Cc2cccc(F)c2)c2ccc(F)cc2n1	99% (active)	2%	-2	101% (active)	inactive	inactive	inactive	inactive
O=C(Nc1ccc2ccccc2c1)c1ccc(CN2CCC(Cc3ccccc3)CC2)cc1	10%	38%	-8	95% (active)	inactive	inactive	inactive	inactive
COc1ccc(-c2cccc(NC(=O)c3cccc(C#N)c3)c2)cc1CN1CCC(O)CC1	13%	30%	-3	97% (active)	inactive	inactive	inactive	inactive
Cc1noc(C)c1-c1ccc2c(Nc3ccccc3N3CCOCC3)c(C(=O)NCc3ccccc3)cnc2c1	6%	23%	-2	91% (active)	inactive	inactive	inactive	inactive
S=c1nc(-c2ccccc2)n2ccsc2n1	0%	3%	-6	95% (active)	inactive	inactive	inactive	inactive
COc1ccc2nccc([C@@H](O)CN3CCC(NCc4cc5cc(OC(F)(F)F)ccc5[nH]4)CC3)c2c1	82% (active)	49%	2	100% (active)	inactive	inactive	inactive	inactive
O=S(=O)(Nc1cccc(CCN2CCCCC2CCN2CCCC2)c1)c1ccc2ccccc2c1 (stereo not given)	40%	22%	-2	91% (active)	inactive	inactive	inactive	inactive
CCCn1c(Sc2ccc(C#N)c([N+](=O)[O-])c2)nnc1-c1ccc(OC)cc1	95% (active)	-6%	-2	94% (active)	inactive	inactive	inactive	inactive
O=C(Nc1ccc(-c2cccc(-c3nc4ccc(C(F)(F)F)cc4[nH]3)c2)cc1)c1ccoc1	13%	52% (active)	-9	96% (active)	inactive	inactive	inactive	inactive
